{"source": "PubChem BioAssay (NCI)", "note": "The panel holds about 83,000 compounds, 20% with a hit somewhere; the sample as a whole holds those more often.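 Cell lines were cultured in 96-well plates, exposed to a single compound concentration, and assessed for percent growth 48 hours later.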 Calls of active or inactive are those of the source. Rule for the calls: active = growth percent below 10; inactive = the rest.", "data": [{"system": "SW-620 colon", "test": "NCI-60 one-dose screen, 48 h (100 = growth as untreated, 0 = no growth, -100 = all killed)", "conditions": "10 µM unless noted", "values": [{"smiles": "Cc1ccc(C(=O)CSc2nc3ccc(C)cc3c(=O)n2-c2ccc(F)cc2)cc1", "growth": "89% (inactive)"}, {"smiles": "Cc1nc(Nc2ccccn2)sc1C(=O)CC(SCC(=O)Nc1ccc(Cl)cc1)c1ccccc1F", "note": "(stereo not drawn)", "growth": "2.15% (active)"}, {"smiles": "O=c1onc(-c2cc3ccccc3nc2Cl)n1-c1cccc2ccccc12", "growth": "29.7% (inactive)"}, {"smiles": "Cc1cc(C)cc(NC(=O)Cn2cc(COn3nnc4ccccc43)nn2)c1", "growth": "115% (inactive)"}, {"smiles": "Cn1cc(-c2cc3nc(-c4cn(C)c5ncc(Br)cc45)cc(N)n3n2)c2ccccc21", "growth": "-48% (active)"}]}, {"system": "MCF7 breast", "test": "NCI-60 one-dose screen, 48 h (100 = growth as untreated, 0 = no growth, -100 = all killed)", "conditions": "10 µM unless noted", "values": [{"smiles": "Cc1ccc(S(=O)(=O)c2nc(S(=O)(=O)c3ccc(C)cc3)c(N3CCC(O)CC3)s2)cc1", "growth": "43.4% (inactive)"}, {"smiles": "COc1ccc2c(c1)C(=N/N=C(\\C)c1ccc(OC)c(S(N)(=O)=O)c1)C(=O)N2", "growth": "90.3% (inactive)"}, {"smiles": "COc1cc2oc(-c3cccc(C(=O)Nc4ccc(Cl)cc4)c3)cc(=O)c2c(OCCNC(=O)[C@H](CCC(=O)OC(C)(C)C)NC(=O)OC(C)(C)C)c1OC", "growth": "83% (inactive)"}, {"smiles": "C=CC[N+](C)(C)CCn1c2ccccc2c2nc3cc(C)c(C)cc3nc21", "growth": "80% (inactive)"}, {"smiles": "O=C(c1ccc(OCCN2CCOCC2)cc1)C1[C@H](c2ccc(Cl)cc2)[C@@H](c2ccccc2)NC12C(=O)Nc1ccc(Br)cc12", "note": "(stereo partly drawn)", "growth": "1.4% (active)"}, {"smiles": "N#Cc1c(-c2ccc(Br)cc2)nc2n[nH]c(-c3ccc(Br)cc3)c2c1-c1ccc(F)cc1", "growth": "78.7% (inactive)"}, {"smiles": "Cc1ccccc1[C@H]1C(C(=O)c2ccc(Cl)cc2)C2(N[C@@H]1c1ccccc1)C(=O)Nc1ccc(Cl)cc12", "note": "(stereo partly drawn)", "growth": "-22.3% (active)"}, {"smiles": "COc1cc(C2CC(c3cc(OC)c(OC)c(OC)c3)=NN2C(C)=O)ccc1OCc1ccccc1", "note": "(stereo not drawn)", "growth": "17.1% (inactive)"}, {"smiles": "Cc1cccc(NC(=O)[C@]23CCC(C)(C)CC2C2=CCC4[C@@]5(C)C[C@@H](O)[C@H](O)[C@@](C)(CO)C5CC[C@@]4(C)[C@]2(C)CC3)c1", "note": "(stereo partly drawn)", "growth": "-6.63% (active)"}, {"smiles": "S=c1c2ccccc2nc2n1CCc1c-2[nH]c2ccccc12", "growth": "43% (inactive)"}, {"smiles": "CCCCSc1nc(NCCc2c[nH]c3ccccc23)c(C#N)c(-c2ccccc2)n1", "growth": "3.23% (active)"}, {"smiles": "CC(C)c1sc(NC(=O)c2cc(NC(=O)c3cc(NC(=O)c4cscn4)cn3C)cn2C)nc1C(=O)NCCCN(C)C", "growth": "24.5% (inactive)"}, {"smiles": "CC(=O)Nc1ccc(-n2cnc3ccc(-c4ccc(O)cc4)cc32)cc1", "growth": "10.6% (inactive)"}, {"smiles": "Cc1ccc(NCC(=O)Cn2cc(COc3ccc(C=Nc4cnc5ccccc5c4)cc3)nn2)cc1", "growth": "102% (inactive)"}, {"smiles": "Cc1ccc([C@H]2C(C(=O)c3ccc(Cl)cc3)C3(N[C@@H]2c2ccccc2)C(=O)Nc2ccc(Br)cc23)cc1", "note": "(stereo partly drawn)", "growth": "21.2% (inactive)"}, {"smiles": "Cn1cc(-c2nnc(N)nc2-c2c[nH]c3ccc(Br)cc23)c2cc(Br)cnc21", "growth": "29.8% (inactive)"}, {"smiles": "O=C(c1ccccc1)c1ccc2nc(-c3ccc(F)cc3)[nH]c2c1", "growth": "35.9% (inactive)"}, {"smiles": "COc1ccc(-c2nc(SCC(C)C)nc(NCCc3c[nH]c4ccccc34)c2C#N)cc1", "growth": "22.8% (inactive)"}, {"smiles": "S=C(Nc1ccccc1)Nc1ccc(OCc2nc3ccccc3[nH]2)cc1", "growth": "20.2% (inactive)"}, {"smiles": "O=C(/C=C/Nc1ccc(Cl)cc1)c1ccc2c(c1)Nc1ccccc1S2", "growth": "40.1% (inactive)"}, {"smiles": "COc1ccc(C(=O)/C=C/c2ccc(OCc3ccc(F)cc3)c(OC)c2)cc1OC", "growth": "7.56% (active)"}, {"smiles": "Cc1ccc(C(=O)CSc2nc3ccc(C)cc3c(=O)n2-c2ccc(F)cc2)cc1", "growth": "78.1% (inactive)"}, {"smiles": "O=C(NNc1ccccc1)n1c(=O)c2ccccc2c(=O)n1-c1ccccc1", "growth": "88.3% (inactive)"}, {"smiles": "Cc1nc(Nc2ccccn2)sc1C(=O)CC(SCC(=O)Nc1ccc(Cl)cc1)c1ccccc1F", "note": "(stereo not drawn)", "growth": "13.2% (inactive)"}, {"smiles": "O=c1onc(-c2cc3ccccc3nc2Cl)n1-c1cccc2ccccc12", "growth": "21.4% (inactive)"}, {"smiles": "N#Cc1c(-c2cccc(Cl)c2Cl)cc(-c2c[nH]c3ccccc23)[nH]c1=O", "growth": "35.8% (inactive)"}, {"smiles": "CC(=O)OC[C@@]1(C)C2CC[C@]3(C)C(CC=C4C5CC(C)(C)CC[C@]5(C(=O)Nc5ccc(Br)cc5)CC[C@]43C)[C@@]2(C)C[C@@H](OC(C)=O)[C@@H]1OC(C)=O", "note": "(stereo partly drawn)", "growth": "28.2% (inactive)"}, {"smiles": "Cc1cc(C)cc(NC(=O)Cn2cc(COn3nnc4ccccc43)nn2)c1", "growth": "99.5% (inactive)"}, {"smiles": "CC(=O)Nc1cccc(Nc2nc(NCc3ccccc3)c3ccccc3n2)c1", "growth": "-77.2% (active)"}, {"smiles": "Clc1cccc(Cl)c1/C=C/c1cc(/C=C/c2ccc(Br)cc2)c2ccccc2n1", "growth": "83.3% (inactive)"}, {"smiles": "N#Cc1c(-c2ccccc2Cl)cc(-c2c[nH]c3ccccc23)[nH]c1=O", "growth": "50.9% (inactive)"}]}, {"system": "HCT-116 colon", "test": "NCI-60 one-dose screen, 48 h (100 = growth as untreated, 0 = no growth, -100 = all killed)", "conditions": "10 µM unless noted", "values": [{"smiles": "Cc1ccc(S(=O)(=O)c2nc(S(=O)(=O)c3ccc(C)cc3)c(N3CCC(O)CC3)s2)cc1", "growth": "53.7% (inactive)"}, {"smiles": "Cc1sc2c(c1C)C(c1ccc(Cl)cc1)=N[C@@H](CC(=O)NCCCCCNC(=O)COc1ccc(C3CCC(=O)NC3=O)cc1)c1nnc(C)n1-2", "note": "(stereo partly drawn)", "growth": "20% (inactive)"}, {"smiles": "COc1ccc2c(c1)C(=N/N=C(\\C)c1ccc(OC)c(S(N)(=O)=O)c1)C(=O)N2", "growth": "88.6% (inactive)"}, {"smiles": "COc1cc2oc(-c3cccc(C(=O)Nc4ccc(Cl)cc4)c3)cc(=O)c2c(OCCNC(=O)[C@H](CCC(=O)OC(C)(C)C)NC(=O)OC(C)(C)C)c1OC", "growth": "95.6% (inactive)"}, {"smiles": "COc1ccc(-c2nc3cc(C)ccc3n2CC(=O)N=Nc2c(O)[nH]c3ccc(Cl)cc23)cc1", "growth": "-65.4% (active)"}, {"smiles": "C=CC[N+](C)(C)CCn1c2ccccc2c2nc3cc(C)c(C)cc3nc21", "growth": "98.4% (inactive)"}, {"smiles": "O=C(c1ccc(OCCN2CCOCC2)cc1)C1[C@H](c2ccc(Cl)cc2)[C@@H](c2ccccc2)NC12C(=O)Nc1ccc(Br)cc12", "note": "(stereo partly drawn)", "growth": "4.57% (active)"}, {"smiles": "N#Cc1c(-c2ccc(Br)cc2)nc2n[nH]c(-c3ccc(Br)cc3)c2c1-c1ccc(F)cc1", "growth": "95.3% (inactive)"}, {"smiles": "Cc1ccccc1[C@H]1C(C(=O)c2ccc(Cl)cc2)C2(N[C@@H]1c1ccccc1)C(=O)Nc1ccc(Cl)cc12", "note": "(stereo partly drawn)", "growth": "-84.6% (active)"}, {"smiles": "COc1cc(C2CC(c3cc(OC)c(OC)c(OC)c3)=NN2C(C)=O)ccc1OCc1ccccc1", "note": "(stereo not drawn)", "growth": "24.3% (inactive)"}, {"smiles": "Cc1cccc(NC(=O)[C@]23CCC(C)(C)CC2C2=CCC4[C@@]5(C)C[C@@H](O)[C@H](O)[C@@](C)(CO)C5CC[C@@]4(C)[C@]2(C)CC3)c1", "note": "(stereo partly drawn)", "growth": "1.25% (active)"}, {"smiles": "CC12CC[C@@H]3[C@]4(C)COC(c5cn[nH]c5-c5ccc(Cl)cc5)O[C@@H]4CC[C@@]3(C)[C@@H]1CC(C1=CCOC1=O)O2", "note": "(stereo partly drawn)", "growth": "25.1% (inactive)"}, {"smiles": "S=c1c2ccccc2nc2n1CCc1c-2[nH]c2ccccc12", "growth": "48.7% (inactive)"}, {"smiles": "CCCCSc1nc(NCCc2c[nH]c3ccccc23)c(C#N)c(-c2ccccc2)n1", "growth": "4.22% (active)"}, {"smiles": "CC(C)c1sc(NC(=O)c2cc(NC(=O)c3cc(NC(=O)c4cscn4)cn3C)cn2C)nc1C(=O)NCCCN(C)C", "growth": "-79.5% (active)"}, {"smiles": "CC(=O)Nc1ccc(-n2cnc3ccc(-c4ccc(O)cc4)cc32)cc1", "growth": "20.2% (inactive)"}, {"smiles": "Cc1ccc(NCC(=O)Cn2cc(COc3ccc(C=Nc4cnc5ccccc5c4)cc3)nn2)cc1", "growth": "110% (inactive)"}, {"smiles": "Cc1ccc([C@H]2C(C(=O)c3ccc(Cl)cc3)C3(N[C@@H]2c2ccccc2)C(=O)Nc2ccc(Br)cc23)cc1", "note": "(stereo partly drawn)", "growth": "30.7% (inactive)"}, {"smiles": "Cn1cc(-c2nnc(N)nc2-c2c[nH]c3ccc(Br)cc23)c2cc(Br)cnc21", "growth": "44.8% (inactive)"}, {"smiles": "O=C(c1ccccc1)c1ccc2nc(-c3ccc(F)cc3)[nH]c2c1", "growth": "41.7% (inactive)"}, {"smiles": "COc1ccc(-c2nc(SCC(C)C)nc(NCCc3c[nH]c4ccccc34)c2C#N)cc1", "growth": "25.1% (inactive)"}, {"smiles": "S=C(Nc1ccccc1)Nc1ccc(OCc2nc3ccccc3[nH]2)cc1", "growth": "35.6% (inactive)"}, {"smiles": "O=C(/C=C/Nc1ccc(Cl)cc1)c1ccc2c(c1)Nc1ccccc1S2", "growth": "39.2% (inactive)"}, {"smiles": "COc1ccc(C(=O)/C=C/c2ccc(OCc3ccc(F)cc3)c(OC)c2)cc1OC", "growth": "8.63% (active)"}, {"smiles": "COc1c(F)ccc(C(=O)Nc2ccc3nc(NC(=O)C4CCCN(S(=O)(=O)c5cccc(C(F)(F)F)c5)C4)sc3c2)c1F", "note": "(stereo not drawn)", "growth": "60.7% (inactive)"}, {"smiles": "Cn1cc(-c2cc(N)n3nc(-c4c[nH]c5ccccc45)cc3n2)c2cccnc21", "growth": "-77.1% (active)"}, {"smiles": "Cc1ccc(C(=O)CSc2nc3ccc(C)cc3c(=O)n2-c2ccc(F)cc2)cc1", "growth": "18.8% (inactive)"}, {"smiles": "O=C(NNc1ccccc1)n1c(=O)c2ccccc2c(=O)n1-c1ccccc1", "growth": "79.2% (inactive)"}, {"smiles": "Cc1nc(Nc2ccccn2)sc1C(=O)CC(SCC(=O)Nc1ccc(Cl)cc1)c1ccccc1F", "note": "(stereo not drawn)", "growth": "4.66% (active)"}, {"smiles": "O=c1onc(-c2cc3ccccc3nc2Cl)n1-c1cccc2ccccc12", "growth": "40.2% (inactive)"}, {"smiles": "N#Cc1c(-c2cccc(Cl)c2Cl)cc(-c2c[nH]c3ccccc23)[nH]c1=O", "growth": "18.3% (inactive)"}, {"smiles": "CC(=O)OC[C@@]1(C)C2CC[C@]3(C)C(CC=C4C5CC(C)(C)CC[C@]5(C(=O)Nc5ccc(Br)cc5)CC[C@]43C)[C@@]2(C)C[C@@H](OC(C)=O)[C@@H]1OC(C)=O", "note": "(stereo partly drawn)", "growth": "24.6% (inactive)"}, {"smiles": "Cc1cc(C)cc(NC(=O)Cn2cc(COn3nnc4ccccc43)nn2)c1", "growth": "103% (inactive)"}, {"smiles": "CC(=O)Nc1cccc(Nc2nc(NCc3ccccc3)c3ccccc3n2)c1", "growth": "-74.7% (active)"}, {"smiles": "Clc1cccc(Cl)c1/C=C/c1cc(/C=C/c2ccc(Br)cc2)c2ccccc2n1", "growth": "95.8% (inactive)"}, {"smiles": "Cn1cc(-c2cc3nc(-c4cn(C)c5ncc(Br)cc45)cc(N)n3n2)c2ccccc21", "growth": "-100% (active)"}, {"smiles": "N#Cc1c(-c2ccccc2Cl)cc(-c2c[nH]c3ccccc23)[nH]c1=O", "growth": "52.4% (inactive)"}]}]}
